# Tests used:
# Assay in all cases: DAPPL (digital affinity profiling via proximity ligation, sequencing); 10 mM Tris-HCl pH 7.5, 50 mM NaCl, 1 mM DTT, 4% glycerol, room temperature, 30 min; GST-TFs on glutathione beads, 16-mer random dsDNA library, 0.1% formaldehyde crosslink after washing; high values mean tight binding
# FLI1 = biological target: T1, FLI1 (Homo sapiens, UniProt Q01543 1-452); conditions: protein: recombinant; tags: N-terminal GST; dsDNA, one strand shown
# T1 sequence: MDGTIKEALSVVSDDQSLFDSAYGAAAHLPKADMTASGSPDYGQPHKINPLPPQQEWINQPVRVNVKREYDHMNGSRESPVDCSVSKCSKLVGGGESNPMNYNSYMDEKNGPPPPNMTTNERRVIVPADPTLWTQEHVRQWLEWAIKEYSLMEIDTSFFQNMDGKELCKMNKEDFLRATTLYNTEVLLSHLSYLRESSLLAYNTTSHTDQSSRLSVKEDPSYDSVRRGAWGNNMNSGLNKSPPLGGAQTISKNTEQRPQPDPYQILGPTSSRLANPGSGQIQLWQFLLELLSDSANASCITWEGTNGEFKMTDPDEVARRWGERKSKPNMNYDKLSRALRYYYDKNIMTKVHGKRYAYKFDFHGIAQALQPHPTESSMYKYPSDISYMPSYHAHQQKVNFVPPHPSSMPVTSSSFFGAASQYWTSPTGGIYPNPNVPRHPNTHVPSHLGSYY
# In short: (§1)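 Pools of DNA-barcoded human transcription factors, expressed in yeast as GST fusions on glutathione beads and combined with a tag-only sample, were incubated with 200 nmole of a 16-mer random double-stranded DNA library. Incubation took 30 min at room temperature in Tris/NaCl/DTT/glycerol buffer and was followed by washing, 0.1% formaldehyde crosslinking, proximity ligation (BsaI/T4 ligase, 1 h, 37 °C), PCR amplification and sequencing on an Illumina NextSeq500. Binding signal is the ratio of a hexamer's read frequency for a factor to its frequency for the tag-only sample.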
# ELK1 = biological target: T2, ELK1 (Homo sapiens, UniProt P19419 1-428); conditions: protein: recombinant; tags: N-terminal GST; dsDNA, one strand shown
# T2 sequence: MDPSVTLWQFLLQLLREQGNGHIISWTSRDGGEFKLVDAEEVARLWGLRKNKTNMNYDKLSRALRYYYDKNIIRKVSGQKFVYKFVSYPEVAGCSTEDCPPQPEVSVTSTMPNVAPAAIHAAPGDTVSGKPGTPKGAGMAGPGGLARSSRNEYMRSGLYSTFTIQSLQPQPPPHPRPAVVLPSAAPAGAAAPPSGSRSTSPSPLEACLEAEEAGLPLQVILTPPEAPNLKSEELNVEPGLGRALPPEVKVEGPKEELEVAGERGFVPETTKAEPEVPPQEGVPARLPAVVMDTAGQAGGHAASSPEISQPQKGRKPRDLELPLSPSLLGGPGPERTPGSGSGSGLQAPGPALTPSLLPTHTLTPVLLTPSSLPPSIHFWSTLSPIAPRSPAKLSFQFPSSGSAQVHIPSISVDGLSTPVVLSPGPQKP
# In short: as §1
# GABPA = biological target: T3, GABPA (Homo sapiens, UniProt Q06546 1-454); conditions: protein: recombinant; tags: N-terminal GST; dsDNA, one strand shown
# T3 sequence: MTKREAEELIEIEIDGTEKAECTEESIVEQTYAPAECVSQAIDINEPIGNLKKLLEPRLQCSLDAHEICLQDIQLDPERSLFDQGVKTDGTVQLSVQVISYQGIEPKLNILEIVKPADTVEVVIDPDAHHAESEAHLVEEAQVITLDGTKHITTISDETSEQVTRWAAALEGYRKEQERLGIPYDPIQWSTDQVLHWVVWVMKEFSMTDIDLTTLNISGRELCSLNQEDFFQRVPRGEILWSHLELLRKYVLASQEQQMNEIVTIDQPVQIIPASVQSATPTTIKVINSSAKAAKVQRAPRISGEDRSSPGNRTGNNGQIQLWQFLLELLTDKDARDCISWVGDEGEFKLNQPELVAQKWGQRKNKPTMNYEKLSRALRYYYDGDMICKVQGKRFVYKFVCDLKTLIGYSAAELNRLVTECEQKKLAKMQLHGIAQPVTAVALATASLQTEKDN
# In short: as §1
# ERG = biological target: T4, ERG (Homo sapiens, UniProt P11308 1-479); conditions: protein: recombinant; tags: N-terminal GST; dsDNA, one strand shown
# T4 sequence: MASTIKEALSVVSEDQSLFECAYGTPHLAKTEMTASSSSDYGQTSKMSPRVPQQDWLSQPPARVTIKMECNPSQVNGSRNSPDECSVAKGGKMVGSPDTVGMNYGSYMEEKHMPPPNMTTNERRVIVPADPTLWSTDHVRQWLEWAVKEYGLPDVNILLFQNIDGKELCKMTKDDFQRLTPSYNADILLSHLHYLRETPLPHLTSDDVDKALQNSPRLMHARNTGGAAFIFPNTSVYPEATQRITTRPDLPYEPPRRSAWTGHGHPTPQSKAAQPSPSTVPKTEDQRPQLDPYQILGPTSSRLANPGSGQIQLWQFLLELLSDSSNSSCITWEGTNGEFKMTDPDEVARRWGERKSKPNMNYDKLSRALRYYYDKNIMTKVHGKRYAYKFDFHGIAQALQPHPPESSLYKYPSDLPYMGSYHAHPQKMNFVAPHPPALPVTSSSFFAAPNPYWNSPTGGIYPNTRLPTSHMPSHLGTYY
# In short: as §1
# ELF1 = ELF1 (Homo sapiens, UniProt P32519 1-619); conditions: protein: recombinant; tags: N-terminal GST; dsDNA, one strand shown
# In short: as §1
# EHF = biological target: T5, EHF (Homo sapiens, UniProt Q9NZC4 1-300); conditions: protein: recombinant; tags: N-terminal GST; dsDNA, one strand shown
# T5 sequence: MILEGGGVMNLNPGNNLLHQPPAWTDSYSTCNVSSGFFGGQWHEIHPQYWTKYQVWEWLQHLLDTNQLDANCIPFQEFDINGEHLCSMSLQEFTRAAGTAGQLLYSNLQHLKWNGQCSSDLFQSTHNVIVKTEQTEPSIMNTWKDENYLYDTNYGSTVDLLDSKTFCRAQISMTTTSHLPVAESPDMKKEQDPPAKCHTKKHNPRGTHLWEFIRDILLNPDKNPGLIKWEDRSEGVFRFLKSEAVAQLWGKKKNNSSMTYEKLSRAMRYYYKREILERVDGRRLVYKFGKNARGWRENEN
# In short: as §1
# SPI1 = SPI1 (Homo sapiens, UniProt P17947 1-270); conditions: protein: recombinant; tags: N-terminal GST; dsDNA, one strand shown
# In short: as §1
# SPIB = SPIB (Homo sapiens, UniProt Q01892 1-262); conditions: protein: recombinant; tags: N-terminal GST; dsDNA, one strand shown
# In short: as §1
# ELK3 = biological target: T6, ELK3 (Homo sapiens, UniProt P41970 1-407); conditions: protein: recombinant; tags: N-terminal GST; dsDNA, one strand shown
# T6 sequence: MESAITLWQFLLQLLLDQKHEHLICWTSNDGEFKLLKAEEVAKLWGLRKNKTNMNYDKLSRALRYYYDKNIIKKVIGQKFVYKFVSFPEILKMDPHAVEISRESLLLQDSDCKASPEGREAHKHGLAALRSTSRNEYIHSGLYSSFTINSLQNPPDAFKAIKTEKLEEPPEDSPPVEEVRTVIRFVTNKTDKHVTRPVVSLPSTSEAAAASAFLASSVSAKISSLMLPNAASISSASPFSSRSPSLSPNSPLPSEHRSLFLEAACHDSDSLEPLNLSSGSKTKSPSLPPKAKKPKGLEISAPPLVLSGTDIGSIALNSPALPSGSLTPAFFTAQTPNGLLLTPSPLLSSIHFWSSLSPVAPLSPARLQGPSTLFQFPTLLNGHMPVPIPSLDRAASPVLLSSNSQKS
# In short: as §1
# ETV5 = ETV5 (Homo sapiens, UniProt P41161 1-510); conditions: protein: recombinant; tags: N-terminal GST; dsDNA, one strand shown
# In short: as §1
# HSF1 = HSF1 (Homo sapiens, UniProt Q00613 1-529); conditions: protein: recombinant; tags: N-terminal GST; chain copies: 3; dsDNA, one strand shown
# In short: as §1
# SPIC = biological target: T7, SPIC (Homo sapiens, UniProt Q8N5J4 1-248); conditions: protein: recombinant; tags: N-terminal GST; dsDNA, one strand shown
# T7 sequence: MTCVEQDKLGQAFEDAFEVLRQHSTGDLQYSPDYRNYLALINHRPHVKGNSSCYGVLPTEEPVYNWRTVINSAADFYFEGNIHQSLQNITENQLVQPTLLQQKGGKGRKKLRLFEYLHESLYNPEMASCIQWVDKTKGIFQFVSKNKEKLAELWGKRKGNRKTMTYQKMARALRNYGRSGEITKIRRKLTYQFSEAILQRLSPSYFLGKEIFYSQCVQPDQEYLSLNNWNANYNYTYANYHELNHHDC
# In short: as §1
# ELF4 = ELF4 (Homo sapiens, UniProt Q99607 1-663); conditions: protein: recombinant; tags: N-terminal GST; dsDNA, one strand shown
# In short: as §1
# ELK4 = biological target: T8, ELK4 (Homo sapiens, UniProt P28324-2 1-405); conditions: protein: recombinant; tags: N-terminal GST; dsDNA, one strand shown
# T8 sequence: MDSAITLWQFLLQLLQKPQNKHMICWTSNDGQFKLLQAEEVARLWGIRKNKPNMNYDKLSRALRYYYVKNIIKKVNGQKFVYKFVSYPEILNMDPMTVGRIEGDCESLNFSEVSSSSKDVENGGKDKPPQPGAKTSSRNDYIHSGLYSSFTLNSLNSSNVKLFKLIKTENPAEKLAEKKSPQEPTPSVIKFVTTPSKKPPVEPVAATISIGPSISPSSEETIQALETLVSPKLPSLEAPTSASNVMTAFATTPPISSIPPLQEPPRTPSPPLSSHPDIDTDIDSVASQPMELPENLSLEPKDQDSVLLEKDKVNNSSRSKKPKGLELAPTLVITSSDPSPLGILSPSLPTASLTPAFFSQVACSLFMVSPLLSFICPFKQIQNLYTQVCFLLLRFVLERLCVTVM
# In short: as §1
# ETV2 = biological target: T9, ETV2 (Homo sapiens, UniProt O00321 1-342); conditions: protein: recombinant; tags: N-terminal GST; dsDNA, one strand shown
# T9 sequence: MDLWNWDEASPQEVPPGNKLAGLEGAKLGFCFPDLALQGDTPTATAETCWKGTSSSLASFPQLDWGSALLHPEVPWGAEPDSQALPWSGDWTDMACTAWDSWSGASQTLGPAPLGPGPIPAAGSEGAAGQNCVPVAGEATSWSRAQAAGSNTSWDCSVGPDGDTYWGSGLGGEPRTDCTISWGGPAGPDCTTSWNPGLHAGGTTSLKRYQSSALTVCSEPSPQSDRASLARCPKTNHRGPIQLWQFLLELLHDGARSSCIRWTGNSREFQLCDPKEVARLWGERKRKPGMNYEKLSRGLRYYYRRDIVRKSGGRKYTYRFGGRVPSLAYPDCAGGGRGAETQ
# In short: as §1
# ELF3 = biological target: T10, ELF3 (Homo sapiens, UniProt P78545 1-371); conditions: protein: recombinant; tags: N-terminal GST; dsDNA, one strand shown
# T10 sequence: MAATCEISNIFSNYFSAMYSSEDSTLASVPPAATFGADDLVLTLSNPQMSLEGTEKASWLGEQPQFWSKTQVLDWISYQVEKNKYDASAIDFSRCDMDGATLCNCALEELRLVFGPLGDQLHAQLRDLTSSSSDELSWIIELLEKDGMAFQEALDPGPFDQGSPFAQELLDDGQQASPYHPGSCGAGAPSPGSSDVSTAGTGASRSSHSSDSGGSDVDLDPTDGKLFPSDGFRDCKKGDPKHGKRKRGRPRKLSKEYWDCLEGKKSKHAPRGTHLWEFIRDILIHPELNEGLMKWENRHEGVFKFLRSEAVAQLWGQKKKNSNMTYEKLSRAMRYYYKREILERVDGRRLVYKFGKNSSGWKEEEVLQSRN
# In short: as §1
# CRX = CRX (Homo sapiens, UniProt O43186 1-299); conditions: protein: recombinant; tags: N-terminal GST; dsDNA, one strand shown
# In short: as §1
# ETV1 = ETV1 (Homo sapiens, UniProt P50549 1-477); conditions: protein: recombinant; tags: N-terminal GST; dsDNA, one strand shown
# In short: as §1
# ETV5, sequence (P41161 whole entry): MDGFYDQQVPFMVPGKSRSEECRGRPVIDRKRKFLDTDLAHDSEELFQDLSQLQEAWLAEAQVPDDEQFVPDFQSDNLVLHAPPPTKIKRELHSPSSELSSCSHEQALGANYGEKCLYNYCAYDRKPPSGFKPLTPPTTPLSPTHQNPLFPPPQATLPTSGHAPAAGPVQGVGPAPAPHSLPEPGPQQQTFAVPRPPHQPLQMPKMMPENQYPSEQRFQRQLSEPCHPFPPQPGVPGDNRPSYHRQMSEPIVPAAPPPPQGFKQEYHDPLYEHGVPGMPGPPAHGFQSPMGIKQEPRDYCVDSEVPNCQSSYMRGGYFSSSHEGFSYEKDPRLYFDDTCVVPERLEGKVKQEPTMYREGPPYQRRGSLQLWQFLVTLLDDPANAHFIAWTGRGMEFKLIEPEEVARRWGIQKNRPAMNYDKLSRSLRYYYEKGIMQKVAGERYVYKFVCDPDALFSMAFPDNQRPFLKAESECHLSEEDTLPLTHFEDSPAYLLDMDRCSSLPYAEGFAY
# CRX, sequence (O43186 whole entry): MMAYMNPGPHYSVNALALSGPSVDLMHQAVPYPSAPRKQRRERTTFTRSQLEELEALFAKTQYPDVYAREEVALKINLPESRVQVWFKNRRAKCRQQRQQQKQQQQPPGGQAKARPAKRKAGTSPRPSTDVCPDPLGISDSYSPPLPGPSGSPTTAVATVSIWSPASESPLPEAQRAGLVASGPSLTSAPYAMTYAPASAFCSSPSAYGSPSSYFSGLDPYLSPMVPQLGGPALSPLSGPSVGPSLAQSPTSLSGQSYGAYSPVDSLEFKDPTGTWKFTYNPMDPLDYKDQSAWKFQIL
# HSF1, sequence (Q00613 whole entry): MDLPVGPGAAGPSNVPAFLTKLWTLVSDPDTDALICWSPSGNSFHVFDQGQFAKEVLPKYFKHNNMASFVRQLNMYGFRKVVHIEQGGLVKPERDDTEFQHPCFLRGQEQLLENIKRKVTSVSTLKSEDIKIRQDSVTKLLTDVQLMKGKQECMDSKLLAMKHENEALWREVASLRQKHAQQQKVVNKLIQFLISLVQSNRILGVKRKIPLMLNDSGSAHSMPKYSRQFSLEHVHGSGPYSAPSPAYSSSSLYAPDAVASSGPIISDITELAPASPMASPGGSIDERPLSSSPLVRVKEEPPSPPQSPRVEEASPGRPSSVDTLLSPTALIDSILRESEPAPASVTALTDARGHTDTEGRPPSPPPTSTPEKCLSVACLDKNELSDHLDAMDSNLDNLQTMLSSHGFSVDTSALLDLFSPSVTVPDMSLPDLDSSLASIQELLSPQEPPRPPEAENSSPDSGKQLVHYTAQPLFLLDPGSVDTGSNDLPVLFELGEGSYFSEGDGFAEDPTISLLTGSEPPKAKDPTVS
# ETV1, sequence (P50549 whole entry): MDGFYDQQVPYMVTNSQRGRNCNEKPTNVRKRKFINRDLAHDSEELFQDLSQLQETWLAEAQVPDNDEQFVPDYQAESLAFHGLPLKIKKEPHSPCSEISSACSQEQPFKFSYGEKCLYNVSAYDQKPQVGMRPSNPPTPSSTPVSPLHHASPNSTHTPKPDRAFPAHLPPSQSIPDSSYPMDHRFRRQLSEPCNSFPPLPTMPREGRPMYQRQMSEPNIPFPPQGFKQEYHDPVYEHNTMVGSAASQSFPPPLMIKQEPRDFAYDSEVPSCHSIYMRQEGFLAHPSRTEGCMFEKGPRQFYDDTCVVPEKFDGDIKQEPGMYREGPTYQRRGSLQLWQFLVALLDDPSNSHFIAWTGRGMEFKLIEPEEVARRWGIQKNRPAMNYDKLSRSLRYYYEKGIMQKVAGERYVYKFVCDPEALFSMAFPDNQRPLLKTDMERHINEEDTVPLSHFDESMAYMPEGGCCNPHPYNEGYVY
# SPIB, sequence (Q01892 whole entry): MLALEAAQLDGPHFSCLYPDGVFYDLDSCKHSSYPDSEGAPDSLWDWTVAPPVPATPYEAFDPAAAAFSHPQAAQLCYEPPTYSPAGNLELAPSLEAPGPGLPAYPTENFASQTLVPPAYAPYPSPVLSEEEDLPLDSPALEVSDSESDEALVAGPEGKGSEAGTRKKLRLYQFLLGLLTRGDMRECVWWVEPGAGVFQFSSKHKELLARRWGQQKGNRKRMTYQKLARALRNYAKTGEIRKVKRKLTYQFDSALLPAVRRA
# ELF4, sequence (Q99607 whole entry): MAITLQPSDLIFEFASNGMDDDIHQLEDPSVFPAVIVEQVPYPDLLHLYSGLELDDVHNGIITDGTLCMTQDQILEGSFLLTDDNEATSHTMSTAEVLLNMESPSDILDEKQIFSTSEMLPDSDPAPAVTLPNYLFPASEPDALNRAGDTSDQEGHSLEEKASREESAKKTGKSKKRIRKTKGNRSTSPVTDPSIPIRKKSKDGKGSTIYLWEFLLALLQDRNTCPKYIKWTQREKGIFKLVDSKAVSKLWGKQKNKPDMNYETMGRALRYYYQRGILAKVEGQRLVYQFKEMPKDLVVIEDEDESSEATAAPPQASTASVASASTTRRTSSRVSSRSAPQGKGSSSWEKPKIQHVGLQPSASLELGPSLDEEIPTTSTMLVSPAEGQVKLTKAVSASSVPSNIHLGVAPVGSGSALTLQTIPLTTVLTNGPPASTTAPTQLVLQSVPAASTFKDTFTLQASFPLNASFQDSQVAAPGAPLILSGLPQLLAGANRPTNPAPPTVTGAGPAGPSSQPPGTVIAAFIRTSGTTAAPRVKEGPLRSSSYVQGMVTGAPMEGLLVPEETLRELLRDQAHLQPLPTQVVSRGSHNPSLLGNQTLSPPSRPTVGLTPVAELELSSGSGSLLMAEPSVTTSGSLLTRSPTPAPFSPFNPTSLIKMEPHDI
# ELF1, sequence (P32519 whole entry): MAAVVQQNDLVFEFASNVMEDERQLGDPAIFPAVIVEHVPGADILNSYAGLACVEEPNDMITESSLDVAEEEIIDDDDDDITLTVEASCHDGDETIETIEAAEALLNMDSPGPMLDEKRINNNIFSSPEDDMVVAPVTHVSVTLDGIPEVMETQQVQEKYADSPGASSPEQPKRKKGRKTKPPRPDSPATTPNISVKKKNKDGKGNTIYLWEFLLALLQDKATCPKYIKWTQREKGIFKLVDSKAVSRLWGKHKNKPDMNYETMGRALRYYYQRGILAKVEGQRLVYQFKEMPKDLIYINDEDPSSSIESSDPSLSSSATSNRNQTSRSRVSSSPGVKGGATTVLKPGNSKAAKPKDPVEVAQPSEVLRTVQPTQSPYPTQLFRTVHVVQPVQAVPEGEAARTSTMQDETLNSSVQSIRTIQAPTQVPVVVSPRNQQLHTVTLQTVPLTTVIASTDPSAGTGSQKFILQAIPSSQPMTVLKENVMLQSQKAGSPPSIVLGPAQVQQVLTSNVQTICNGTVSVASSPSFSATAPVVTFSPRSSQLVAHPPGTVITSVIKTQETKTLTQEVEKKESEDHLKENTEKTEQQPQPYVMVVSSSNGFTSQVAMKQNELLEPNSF
sequence,measurement,setting,value
TAGAAG,binding signal,FLI1,"1.05 fold enrichment (6-mer frequency, TF over GST control)"
same,binding signal,ELK1,"1.19 fold enrichment (6-mer frequency, TF over GST control)"
same,binding signal,GABPA,"1.15 fold enrichment (6-mer frequency, TF over GST control)"
same,binding signal,ERG,"1.19 fold enrichment (6-mer frequency, TF over GST control)"
same,binding signal,ELF1,"1.23 fold enrichment (6-mer frequency, TF over GST control)"
same,binding signal,EHF,"1.15 fold enrichment (6-mer frequency, TF over GST control)"
same,binding signal,SPI1,"1.24 fold enrichment (6-mer frequency, TF over GST control)"
same,binding signal,SPIB,"1.24 fold enrichment (6-mer frequency, TF over GST control)"
same,binding signal,ELK3,"1.13 fold enrichment (6-mer frequency, TF over GST control)"
same,binding signal,ETV5,"1.08 fold enrichment (6-mer frequency, TF over GST control)"
same,binding signal,HSF1,"2.77 fold enrichment (6-mer frequency, TF over GST control)"
same,binding signal,SPIC,"1.31 fold enrichment (6-mer frequency, TF over GST control)"
same,binding signal,ELF4,"1.19 fold enrichment (6-mer frequency, TF over GST control)"
same,binding signal,ELK4,"1.16 fold enrichment (6-mer frequency, TF over GST control)"
same,binding signal,ETV2,"1.18 fold enrichment (6-mer frequency, TF over GST control)"
same,binding signal,ELF3,"1.18 fold enrichment (6-mer frequency, TF over GST control)"
same,binding signal,CRX,"1.72 fold enrichment (6-mer frequency, TF over GST control)"
same,binding signal,ETV1,"1.06 fold enrichment (6-mer frequency, TF over GST control)"

# Reference: PMC7862700, “An all-to-all approach to the identification of sequence-specific readers for epigenetic DNA modifications on cytosine”
